# Test results published in the supplement of paper PMC12582362.
# Counter-ions that a name gives are not always drawn. The whole screen tested about 1,500 compounds, of which about 30 (2%) showed activity. This is one part of a sample in which actives are shown more often than they occur.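 Rule for the calls: active = robust z-score below -2; a few such results were not called.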
# Tested on: optoTopBP1 Flp-In 293 T-REx (HEK293) cells
# Test: light-induced TopBP1 condensate (nuclear foci) count, plate-normalised robust z-score vs non-control wells; higher = more TopBP1 condensates (negative = condensation inhibitor), active = hit call of the paper
# Conditions: 10 µM; incubation time 2 h
row,SMILES,light-induced TopBP1 condensate (z-score)
1,Cc1ccc(C)c(OCCCC(C)(C)C(=O)O)c1 [Gemfibrozil],0.575 (inactive)
2,C[C@H]1O[C@@H](O[C@H]2[C@@H](O)C[C@H](O[C@H]3[C@@H](O)C[C@H](O[C@H]4CC[C@@]5(C)[C@H](CC[C@@H]6[C@@H]5C[C@@H](O)[C@]5(C)[C@@H](C7=CC(=O)OC7)CC[C@]65O)C4)O[C@@H]3C)O[C@@H]2C)C[C@H](O)[C@@H]1O [Digoxin],-2.42 (active)
3,CCN1CCN(Cc2ccc(Nc3ncc(F)c(-c4cc(F)c5nc(C)n(C(C)C)c5c4)n3)nc2)CC1 [Abemaciclib],-0.486 (inactive)
4,CC(COc1ccccc1)NN (centres undefined) [Phenoxypropazine dihydrochloride],0.724 (inactive)
5,OCCN1CCN(CCCN2c3ccccc3C=Cc3ccccc32)CC1 [Opipramol dihydrochloride],-0.102 (inactive)
6,CNC(=O)c1c(I)c(C(=O)NCC(=O)Nc2c(I)c(C(=O)O)c(I)c(C(=O)NCCO)c2I)c(I)c(N(C)C(C)=O)c1I [Ioxaglic acid],1.43 (inactive)
7,C=CCOc1ccc(CC(=O)O)cc1Cl [Alclofenac],0.0679 (inactive)
8,Cc1c(Cl)cccc1Nc1ncccc1C(=O)O [Clonixin Lysinate],0.77 (inactive)
9,CC[C@H]1OC(=O)[C@H](C)[C@@H](O[C@H]2C[C@@](C)(OC)[C@@H](O)[C@H](C)O2)[C@H](C)[C@@H](O[C@@H]2O[C@H](C)C[C@H](N(C)C)[C@H]2O)[C@](C)(O)C[C@@H](C)C(=O)[C@H](C)[C@@H](O)[C@]1(C)O [Erythromycin],-0.359 (inactive)
10,CCOc1ccc2nc3cc(N)ccc3c(N)c2c1 [Ethacridine lactate],0.0605 (inactive)
11,C[C@]12CCC(=O)C=C1C=C[C@@H]1[C@@H]2CC[C@@]2(C)[C@H]1CC[C@@]21CCC(=O)O1 [Canrenone],0.252 (inactive)
12,O=C(CCCl)NCc1ccccc1 [Beclamide],0.736 (inactive)
13,Cc1ncc([N+](=O)[O-])n1CC(C)O (centres undefined) [Secnidazole],0.994 (inactive)
14,Clc1ccc(C(Cn2ccnc2)OCc2c(Cl)cccc2Cl)c(Cl)c1 (centres undefined) [Isoconazole],0.803 (inactive)
15,COc1cc(NC(C)CCCN)c2ncccc2c1 (centres undefined) [Primaquine diphosphate],-1.07 (inactive)
16,CC(=O)OCC(=O)[C@@]1(O)[C@H](C)C[C@H]2[C@@H]3CCC4=CC(=O)C=C[C@]4(C)[C@@]3(F)[C@@H](O)C[C@@]21C [Dexamethasone acetate],0.214 (inactive)
17,CCOc1ccccc1OCCN[C@H](C)Cc1ccc(OC)c(S(N)(=O)=O)c1 [(R)-Tamsulosin hydrochloride],0.258 (inactive)
18,NC[C@H]1O[C@H](O[C@H]2[C@H](O)[C@@H](O[C@H]3O[C@H](CO)[C@@H](O)[C@H](N)[C@H]3O)[C@H](N)C[C@@H]2N)[C@H](N)C[C@@H]1O [Tobramycin],-0.114 (inactive)
19,CC(C)=CCOc1ccc(/C=C/C(=O)c2ccc(OCC=C(C)C)cc2OCC(=O)O)cc1 [Sofalcone],0.373 (inactive)
20,CC(C)(CO)C(O)C(=O)NCCCO (centres undefined) [Panthenol (D)],0.585 (inactive)

row,SMILES,light-induced TopBP1 condensate (z-score)
1,CCC[C@@H]1C[C@@H](C(=O)N[C@@H]([C@H]2O[C@H](SC)[C@H](O)[C@@H](O)[C@H]2O)[C@H](C)Cl)N(C)C1 [Clindamycin hydrochloride],0.556 (inactive)
2,N[C@H](Cc1ccccc1)C(=O)O [D-phenylalanine],-1.1 (inactive)
3,Cc1cc(/C=C/c2ccc3cc(N(C)C)ccc3[n+]2C)c(C)n1-c1ccccc1 [Pyrvinium pamoate],-4.74 (active)
4,CC(C)[C@H](N)C(=O)OCC(CO)OCn1cnc2c(=O)nc(N)[nH]c21 (some centres undefined) [Valganciclovir hydrochloride],0.111 (inactive)
5,Cn1cc(C(=O)[C@@H]2CCc3[nH]cnc3C2)c2ccccc21 [Ramosetron hydrochloride],-0.549 (inactive)
6,CN(C)[C@@H]1C(O)=C(C(=O)NCNCCCC[C@H](N)C(=O)O)C(=O)[C@@]2(O)C(O)=C3C(=O)c4c(O)cccc4[C@@](C)(O)[C@H]3C[C@@H]12 [Lymecycline],0.0668 (inactive)
7,CC(C)=C/C(C)=N/Nc1nncc2ccccc12 [Budralazine],-0.574 (inactive)
8,Oc1c(Cl)cc(Cl)c2cccnc12 [Chloroxine],-0.15 (inactive)
9,COc1cc(NS(=O)(=O)c2ccc(N)cc2)nc(OC)n1 [Sulfadimethoxine],0.224 (inactive)
10,CC[N+]1(CC)CCC(=C(c2ccccc2)c2ccccc2)C1C (centres undefined) [Prifinium Bromide],1.11 (inactive)
11,CCN(CC)CCCC(C)Nc1c2ccc(Cl)cc2nc2ccc(OC)cc12 (centres undefined) [Quinacrine dihydrochloride hydrate],-3.15 (active)
12,CCc1ccc(C(=O)C(C)CN2CCCCC2)cc1 (centres undefined) [Eperisone HCl],1.18 (inactive)
13,CC(=O)OCC(=O)[C@@]1(O)CC[C@H]2[C@@H]3CCC4=CC(=O)C=C[C@]4(C)[C@@]3(F)[C@@H](O)C[C@@]21C [Isoflupredone acetate],0.491 (inactive)
14,O=C(O)CCNC(=O)c1ccccc1 [Betamipron],-0.17 (inactive)
15,CN1C(=O)OC(C)(C)C1=O [Trimethadione],0.285 (inactive)
16,O=C1[C@H]2CCCC[C@H]2C(=O)N1CCCCN1CCN(c2nsc3ccccc23)CC1 [Perospirone],-0.904 (inactive)
17,"CC(C)(S)C(N)C(=O)O (racemic) [D,L-Penicillamine]",1.98 (inactive)
18,C#Cc1cccc(Nc2ncnc3cc(OCCOC)c(OCCOC)cc23)c1 [Erlotinib],1.27 (inactive)
19,O=P(O)(O)C(O)(Cc1cccnc1)P(=O)(O)O [Risedronic acid monohydrate],-0.826 (inactive)
